Source: PubChem
Shown are actives, neighbours in structure and some others; about 7% of the full set was active somewhere.
IL1B secr inh – inflammasome signaling inhibition, IL-1 beta readout; AID 743279; activity change, % at 57.5 µM; actives 4.7% (n = 360,000); THP-1 LPS/ATP IL-1B secretion, AlphaLISA, 16 h; stronger effect = lower value; in the data active = activity change below about -50%; inconclusive = mostly about -30% to -49%; also: % is scaled to controls: 0 for no effect and ±100 for the full control effect
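Secreted IL-1B measured by AlphaLISA bead assay after 16 h compound exposure of THP-1 cells; compounds (final up to 57.5 uM) added 1 h before LPS (250 ng/mL) and ATP (1.25 mM) stimulation; lower signal means less secretion.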
D3 antag – D3 dopamine receptor (human) antagonism | actives 2.5% (n = 360,000) | P35462 | max response, negative = inhibition, % | D3R cells, DiscoveRx beta-arrestin luminescence, antagonist mode; stronger effect = lower value; in the data active = max response below about -50%; inconclusive = no clear call, values can overlap the other calls; also: % is scaled to controls: 0 for no effect and ±100 for the full control effect
Target sequence (P35462 whole entry, looked up): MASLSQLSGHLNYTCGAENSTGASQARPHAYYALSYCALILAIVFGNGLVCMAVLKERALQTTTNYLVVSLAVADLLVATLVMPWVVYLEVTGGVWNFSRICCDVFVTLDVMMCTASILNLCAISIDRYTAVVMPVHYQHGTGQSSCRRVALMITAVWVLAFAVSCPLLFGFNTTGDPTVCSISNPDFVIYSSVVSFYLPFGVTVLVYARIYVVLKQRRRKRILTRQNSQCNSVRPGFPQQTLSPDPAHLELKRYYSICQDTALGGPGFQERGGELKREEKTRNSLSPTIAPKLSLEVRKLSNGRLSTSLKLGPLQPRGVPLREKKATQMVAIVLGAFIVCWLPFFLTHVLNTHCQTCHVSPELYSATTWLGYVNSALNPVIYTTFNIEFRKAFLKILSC
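Cells expressing the human receptor were seeded at 1500 cells/well, incubated overnight at 37 degrees C in 5% CO2, then exposed to library compounds with dopamine controls for 90 minutes at 37 degrees C before luminescent detection.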
DRD3 agonist – D3 dopamine receptor (human) agonism. actives 0.58% (n = 410,000). D3R DiscoveRx beta-arrestin cells, luminescence, 90 min. AID 652048. P35462. max activation, %; in the data active = max activation above about 30%; also: 0% is about no effect
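Agonist mode: compounds and dopamine controls were applied to plated cells for 90 min at 37 degrees C after an overnight attachment at 1500 cells/well. Luminescent read-out followed 30 - 60 minutes at room temperature with DiscoveRx detection reagent.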
ATXN2 expr inh – ATXN2 expression inhibition. HEK-293 ATXN2-luciferase reporter, luminescence, 24 h. Potency, µM (highest dose often 57 µM), for inactives: at the top dose activity change, negative = inhibition, usual class: inhibitors. actives 0.72% (n = 360,000). AID 1745845; also: potency is read from the fitted curve at half-maximal effect; % is scaled to controls: 0 for no effect and ±100 for the full control effect; nearly all actives have a fitted effect of over 55% in size
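ATXN2-luciferase reporter cells (luciferase flanked by upstream and downstream ATXN2 gene portions) were treated 24 h at 37 °C with compounds at up to 57 uM. SteadyGlo luminescence gave expression; GF-AFC fluorescence gave viability.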
ATXN viability – cell viability loss in ATXN counter-screen. Potency, µM (doses to about 56.7 µM), usual class: cytotoxic. actives 0.49% (n = 400,000). AID 651635. S2 cells (HEK-293 line with an ATXN2-luciferase reporter) viability, CellTiter-Fluor protease fluorescence, 24 h; also: potency is read from the fitted curve at half-maximal effect; nearly all actives have a fitted effect of over 40% in size
Integrin act MD – integrin-mediated muscular dystrophy alleviation activation; actives 0.064% (n = 350,000); alpha7betagal myoblasts, beta-gal FDG fluorescence, 48 h; AID 624291; Potency, µM (titrated, usually from 38.3 µM), without a hit: at the top dose activation, usual class: activators;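 also: potency is read from the fitted curve at half-maximal effect; 100% = response of the positive control SU9516; nearly all actives have a fitted effect of over 60% in size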
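alpha7betagal+/- myoblasts (passage 13, 250/well) treated 48 h at 37C with compounds at 1:260 dilution of DMSO stock. Lysed, then beta-galactosidase activity read as FDG fluorescence (ex 480/em 540) after 30 min, with pre-read for autofluorescence.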
Starred values were filed as active, the others as inactive. Unless noted, calls follow the shape of the dose curve; as a rule, active = well fitted curve in the direction sought with a large enough effect; inconclusive = small, poorly fitted or top-dose-only effect, or another doubt; inactive = no such curve, though single readings can be large; an effect the other way counts as inactive or inconclusive.

What do the screens show for `COc1ccc(CC(N)c2csc(NC(=O)Nc3ccc(OC)cc3)n2)cc1` (stereo not given)?
IL1B secr inh: -50.4*; D3 antag: 0.0; DRD3 agonist: -9.5; ATXN2 expr inh: inconclusive; ATXN viability: inconclusive

How did NC(=O)c1cc(Br)cc(C2CCCCC2)c1O do in these assays?
IL1B secr inh: -55.7*; D3 antag: 0.4; DRD3 agonist: 21.7; ATXN2 expr inh: 3.8%; ATXN viability: inactive; Integrin act MD: -44.1%

Results for COc1cccc(N(CC(=O)NC2CCCCC2)C(=O)Cn2nnc(-c3ccc(C)o3)n2)c1 ?
IL1B secr inh: -7.1; D3 antag: -3.7; DRD3 agonist: 1.2; ATXN2 expr inh: 1.0%; ATXN viability: inactive; Integrin act MD: -71.8%

Results for COc1ccc(OCC(=O)NCC(c2ccc(OC)cc2)N2CCCCC2)cc1 (stereo not given) ?
IL1B secr inh: -0.1; D3 antag: -61.7*; DRD3 agonist: -17.1; ATXN2 expr inh: 10.8%; ATXN viability: inactive; Integrin act MD: 22.0%

Results for C[n+]1cnn2c1SCC1(COC1)C2 ?
IL1B secr inh: -7.3; D3 antag: 10.4; DRD3 agonist: 0.0; ATXN2 expr inh: 9.9%; ATXN viability: inactive; Integrin act MD: -0.1%

What do the screens show for `CCC(=O)n1nc(-c2cccnc2)nc1NCc1cccs1`?
IL1B secr inh: -6.7; D3 antag: -17.6; DRD3 agonist: -5.0; ATXN2 expr inh: -3.5%; ATXN viability: inactive; Integrin act MD: -7.4%

Results for CC(C)(C)C(=O)c1cnc(Nc2ccccc2Cl)s1 ?
IL1B secr inh: inconclusive; D3 antag: 10.5; DRD3 agonist: -2.7; ATXN2 expr inh: 53.2%; ATXN viability: inactive; Integrin act MD: 21.2%

How did OCCCNc1nc(-c2ccc(Br)cc2)nnc1-c1ccc(Cl)cc1 do in these assays?
IL1B secr inh: -56.6*; D3 antag: 1.5; DRD3 agonist: -1.4; ATXN2 expr inh: 15.7%; ATXN viability: inactive; Integrin act MD: -0.2%

How did CCOC(=O)C1CCN(C(=O)COC(=O)C23CC4CC(CC(C4)C2)C3)CC1 do in these assays?
IL1B secr inh: 0.0; D3 antag: -22.8; DRD3 agonist: -5.1; ATXN2 expr inh: 10.1%; ATXN viability: inactive; Integrin act MD: -31.7%

What do the screens show for `CC(CCC(=O)NN)C1CCC2C3CCC4CC(O)CCC4(C)C3CCC12C` (stereo not given)?
IL1B secr inh: 0.0; D3 antag: 15.9; DRD3 agonist: 6.4; ATXN2 expr inh: -13.2%; ATXN viability: inactive; Integrin act MD: 10.0%

How did CN(C)C(=O)CSc1nnc(-c2cc(-c3cccs3)nc3ccccc23)o1 do in these assays?
IL1B secr inh: -60.3*; D3 antag: 19.8; DRD3 agonist: 8.2; ATXN2 expr inh: 6.8%; ATXN viability: inactive; Integrin act MD: -13.5%

Results for COc1ccc(C(=O)N2CCN(c3nc4cc(C)ccc4cc3C#N)CC2)c(OC)c1 ?
IL1B secr inh: -59.1*; D3 antag: 48.6; DRD3 agonist: 0.1; ATXN2 expr inh: -26.4%; ATXN viability: inactive; Integrin act MD: -49.3%

What do the screens show for `COc1ccc(/C=N/NC(=O)CN2CCS(=O)(=O)CC2)cc1`?
IL1B secr inh: 0.0; D3 antag: -52.4*; DRD3 agonist: 1.7; ATXN2 expr inh: 2.7%; ATXN viability: inactive; Integrin act MD: 7.1%

How did COc1ccc([C@H]2CC(=O)C=C(c3ccc(F)cc3OCc3ccccc3)C2)cc1OC do in these assays?
IL1B secr inh: inconclusive; D3 antag: 115.8; DRD3 agonist: 73.4*; ATXN2 expr inh: inconclusive; ATXN viability: inactive; Integrin act MD: -26.8%

Results for O=C(c1cccs1)N1CCCC1 ?
IL1B secr inh: -3.9; D3 antag: 7.0; DRD3 agonist: 1.1; ATXN2 expr inh: 4.5%; ATXN viability: inactive; Integrin act MD: -7.5%

Results for NS(=O)(=O)c1ccc(NC(=S)N2CCN(c3ccc(Cl)c(Cl)c3)CC2)cc1 ?
IL1B secr inh: 3.4; D3 antag: 30.7; DRD3 agonist: 0.9; ATXN2 expr inh: 7.3%; ATXN viability: inactive; Integrin act MD: 9.5%

What do the screens show for `CC(C)CCNc1nc(-c2ccco2)c2c(c1C#N)CCCC2`?
IL1B secr inh: 20.0; D3 antag: -4.8; DRD3 agonist: -2.9; ATXN2 expr inh: -21.5%; ATXN viability: inactive; Integrin act MD: -0.8%

Results for Cc1ccc(NC(=O)N2CCc3ccccc3C2)cc1C ?
IL1B secr inh: 9.7; D3 antag: -3.3; DRD3 agonist: -12.9; ATXN2 expr inh: 17.5%; ATXN viability: inactive; Integrin act MD: 1.6%

How did CC(=NNC(=S)N1CCCCC1)c1cccc(C)n1 do in these assays?
IL1B secr inh: 0.0; D3 antag: -106.8*; DRD3 agonist: 2.4; ATXN2 expr inh: inconclusive; ATXN viability: inconclusive; Integrin act MD: -46.5%

Results for C/C=C/c1ccc(OCCCCNCc2ccco2)c(OC)c1 ?
IL1B secr inh: -58.1*; D3 antag: -20.5; DRD3 agonist: -7.3; ATXN2 expr inh: 0.6%; ATXN viability: inactive; Integrin act MD: -65.2%

What do the screens show for `CC12CCC(C(=O)N3CCCc4ccccc43)(OC1=O)C2(C)C` (stereo not given)?
IL1B secr inh: inactive; D3 antag: 7.3; DRD3 agonist: -5.3; ATXN2 expr inh: -2.6%; ATXN viability: inactive; Integrin act MD: -25.5%

What do the screens show for `Fc1cccc(-c2cc3nc4c(c(N5CCOCC5)n3n2)CCCC4)c1`?
IL1B secr inh: -3.3; D3 antag: 13.9; DRD3 agonist: -0.4; ATXN2 expr inh: 19.0%; ATXN viability: inactive; Integrin act MD: 6.8%

What do the screens show for `COC(=O)N1C(=O)[C@](c2ccccc2)(C2CCCCC2)N1C(=O)OC`?
IL1B secr inh: -74.6*; D3 antag: inconclusive; DRD3 agonist: -7.1; ATXN2 expr inh: -5.8%; ATXN viability: inconclusive; Integrin act MD: 28.6%

What do the screens show for `Fc1ccc(CN2CCCCCCC2)cc1`?
IL1B secr inh: 15.6; D3 antag: -26.1; DRD3 agonist: -0.5; ATXN2 expr inh: 6.8%; ATXN viability: inactive; Integrin act MD: 19.8%

How did O=C(CN1CCC(n2nnc3cc(F)ccc32)CC1)N1CCc2ccccc2C1 do in these assays?
IL1B secr inh: -62.4*; D3 antag: inconclusive; DRD3 agonist: -23.0; ATXN2 expr inh: -7.9%; ATXN viability: inactive; Integrin act MD: -26.8%

Results for COc1ccc2[nH]c3c(c2c1)CCN1C(=O)C(CC(=O)NCC24CC5CC(CC(C5)C2)C4)C[C@H](C(=O)N2CCOCC2)[C@@]31CCC1CCCC1 (stereo not given in full) ?
IL1B secr inh: -61.6*; D3 antag: -20.2; DRD3 agonist: -22.0; ATXN2 expr inh: 7.6%; ATXN viability: inactive; Integrin act MD: 6.3%
